Data published in PubChem BioAssay.
Active and inactive are the calls of the source.

Key:
Albumin (Bos taurus) = Albumin (Bos taurus) (UniProt P02769); assay: bovine serum albumin binders on microarray, profiling panel, artefact control for SMM control protein annotation, biochemical, small-molecule microarray, Alexa647 label, 635/667 nm fluorescence (AID 1118); conditions: BSA-A647 binding, fluorescence 635 nm, higher = more signal;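 note: score merges 667 nm emission intensity and signal-to-noise per printed compound spot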
[1] = small-molecule microarray binders of probe aXIP, primary screen, biochemical, NeuroSMM set, 635/667 nm fluorescence (AID 1119); conditions: higher = more signal, called active from +8 up or from −8 down;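 note: probe is the protein aXip251-270 applied at 1 µg/mL to compound-printed slides; binding of probe to printed compounds measured as 667 nm fluorescence plus signal to noise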
[2] = small-molecule binders of probe aNOTCH3, primary screen, biochemical, small-molecule microarray, 635/667 nm fluorescence (AID 1120); conditions: higher = more signal;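 note: probe is a biotin-tagged antibody raised against NOTCH3 rather than NOTCH3 protein; score merges spot fluorescence near 667 nm with spot signal to noise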
[3] = small-molecule binders of probe aNOTCH2, primary screen, biochemical, small-molecule microarray, 635/667 nm fluorescence (AID 1121); conditions: higher = more signal;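 note: score merges feature fluorescence read at 667 nm with its signal to noise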
[4] = molecular target: Carbonic anhydrase 2 (Homo sapiens) (UniProt P00918); assay: CAII small-molecule binders, profiling panel, biochemical, small-molecule microarray, Alexa647-labelled CAII (AID 1122); conditions: CAII-A647 binding fluorescence, higher = more signal
[5] = COS7 lysate on small-molecule microarray, probe aHis, 635 nm (AID 1123); conditions: COS7 cell lysate, fluorescence, higher = more signal;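 note: z-score combines 667nm fluorescence intensity with signal-to-noise per printed compound spot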
[6] = compound binding in COS7 lysate, probe aLAP1, primary screen, cell lysate, small-molecule microarray (AID 1124); conditions: probe aLAP1, fluorescence, higher = more signal;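 note: lysate comes from COS7 cells expressing LAP1 and is applied at 0.3 µg/mL; score merges spot fluorescence near 667 nm with signal-to-noise over triplicate slides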
Sam68 (KHDRBS1) = assay: Sam68 small-molecule binders, primary screen, biochemical, small-molecule microarray, 635 nm fluorescence (AID 1125); conditions: small-molecule microarray binding, higher = more signal;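 note: score merges 667 nm channel intensity with signal to noise over triplicate slides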
[7] = tested on: Chordin-like protein 2 (CHRDL2); assay: CHRDL2 small-molecule binders, primary screen, biochemical, small-molecule microarray, 635 nm fluorescence (AID 1126); conditions: small-molecule microarray binding, fluorescence 635 nm; higher = more signal;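 note: printed compound slides probed with Chrdl2 protein at 4 µg/mL for 1 h at 4 C; score merges 667 nm emission intensity with signal to noise over three replicate slides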
[8] = molecular target: Concanavalin-A (Canavalia ensiformis) (UniProt P02866); assay: ConA small-molecule binders, primary screen, artefact control for SMM control protein annotation, biochemical, small-molecule microarray, Alexa647 label, 635 nm (AID 1127); conditions: ConA-A647 binding fluorescence, higher = more signal;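 note: z combines 667 nm emission intensity with signal-to-noise across three replicate slides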
[9] = anti-His antibody binders, primary screen, artefact control for SMM control protein annotation, biochemical, small-molecule microarray, 635 nm fluorescence (AID 1128); conditions: anti-His Alexa647 antibody binding, higher = more signal;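 note: score merges feature fluorescence with signal-to-noise for each printed compound spot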
[10] = tested on: Human papillomavirus type 1a E7 protein (residues 1-88); assay: HPV1a E7 small-molecule binders, primary screen, biochemical, small-molecule microarray, residues 1-88, 635 nm (AID 1129); conditions: small-molecule microarray binding, fluorescence 635 nm; higher = more signal
[11] = molecular target: Focal adhesion kinase 1 (Homo sapiens) (UniProt Q05397); assay: small-molecule microarray binders of FAK, primary screen, biochemical, 635/667 nm fluorescence, BSA, DTT (AID 1130); conditions: PTK2 binding, 635 nm fluorescence, higher = more signal;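 note: composite of spot emission at 667 nm and signal to noise over triplicate slides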
[12] = tested on: Fibrinogen (Alexa647-labelled); assay: fibrinogen binders on compound microarrays, profiling panel, artefact control for SMM control-protein annotation, biochemical, small-molecule microarray, 635/667 nm fluorescence (AID 1131); conditions: fibrinogen-A647 binding fluorescence, higher = more signal;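 note: z-score merges 667 nm fluorescence with per-spot signal-to-noise over triplicate slides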
[13] = molecular target: Follistatin (Homo sapiens) (UniProt P19883); assay: follistatin binders on small-molecule microarrays, primary screen, biochemical, small-molecule microarray, 635/667 nm fluorescence (AID 1132); conditions: FST binding, 635 nm fluorescence, higher = more signal
[14] = molecular target: Fibroblast growth factor 2 (Homo sapiens) (UniProt P09038); assay: FGF2 binders on small-molecule microarrays, primary screen, biochemical, small-molecule microarray, 635/667 nm fluorescence (AID 1133); conditions: small-molecule microarray binding, FGF2, fluorescence 635/667; higher = more signal
[15] = mitochondrial membrane potential change in A549 cells, profiling panel, cell-based, JC-1 fluorescence, basal, 24 h, 100 nL (AID 1138); conditions: higher = more signal;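 note: A549 lung adenocarcinoma cells under basal conditions with no added stimulus; test concentration not given here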
Lefty1 = Lefty1 binders on small-molecule microarrays, primary screen, biochemical, small-molecule microarray, 635/667 nm fluorescence (AID 1139); conditions: small-molecule microarray binding, fluorescence 635/667; higher = more signal
[16] = tested on: wheat germ agglutinin (Triticum aestivum), Alexa647-labelled; assay: wheat germ agglutinin binders on compound microarrays, profiling panel, artefact control for SMM control-protein annotation, biochemical, small-molecule microarray, 635/667 nm fluorescence (AID 1140); conditions: WGA-A647 binding, 635 nm fluorescence, higher = more signal;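 note: score merges 667 nm feature emission with signal to noise over triplicate slides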
[17] = molecular target: Luciferin 4-monooxygenase (Photinus pyralis) (UniProt P08659); assay: firefly luciferase enzyme inhibitors, primary screen, biochemical, luminescence, purified enzyme, 2006 set (AID 1141); conditions: SteadyGlo luminescence, 30 min, higher = more signal, called active from +8 up or from −8 down;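 note: cell-free assay with purified firefly luciferase at 100 ng per well in PBS; test concentration not given here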
Sequence of Luciferin 4-monooxygenase (Photinus pyralis) (P08659 whole entry, looked up): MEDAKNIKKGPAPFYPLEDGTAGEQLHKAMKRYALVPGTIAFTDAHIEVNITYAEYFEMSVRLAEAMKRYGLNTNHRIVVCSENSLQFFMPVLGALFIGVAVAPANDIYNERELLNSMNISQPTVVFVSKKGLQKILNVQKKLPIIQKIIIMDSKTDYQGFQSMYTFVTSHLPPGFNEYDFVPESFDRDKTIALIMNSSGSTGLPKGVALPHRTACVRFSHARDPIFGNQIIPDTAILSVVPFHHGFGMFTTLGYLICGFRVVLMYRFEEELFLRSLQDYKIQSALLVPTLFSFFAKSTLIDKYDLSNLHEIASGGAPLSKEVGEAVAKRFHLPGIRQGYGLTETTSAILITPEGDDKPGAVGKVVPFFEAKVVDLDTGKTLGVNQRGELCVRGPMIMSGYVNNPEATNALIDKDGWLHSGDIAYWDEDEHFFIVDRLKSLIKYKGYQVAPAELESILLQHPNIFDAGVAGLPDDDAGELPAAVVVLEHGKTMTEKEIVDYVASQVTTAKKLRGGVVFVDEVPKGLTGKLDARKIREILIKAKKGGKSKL

Sequence of Albumin (Bos taurus) (P02769 whole entry, looked up): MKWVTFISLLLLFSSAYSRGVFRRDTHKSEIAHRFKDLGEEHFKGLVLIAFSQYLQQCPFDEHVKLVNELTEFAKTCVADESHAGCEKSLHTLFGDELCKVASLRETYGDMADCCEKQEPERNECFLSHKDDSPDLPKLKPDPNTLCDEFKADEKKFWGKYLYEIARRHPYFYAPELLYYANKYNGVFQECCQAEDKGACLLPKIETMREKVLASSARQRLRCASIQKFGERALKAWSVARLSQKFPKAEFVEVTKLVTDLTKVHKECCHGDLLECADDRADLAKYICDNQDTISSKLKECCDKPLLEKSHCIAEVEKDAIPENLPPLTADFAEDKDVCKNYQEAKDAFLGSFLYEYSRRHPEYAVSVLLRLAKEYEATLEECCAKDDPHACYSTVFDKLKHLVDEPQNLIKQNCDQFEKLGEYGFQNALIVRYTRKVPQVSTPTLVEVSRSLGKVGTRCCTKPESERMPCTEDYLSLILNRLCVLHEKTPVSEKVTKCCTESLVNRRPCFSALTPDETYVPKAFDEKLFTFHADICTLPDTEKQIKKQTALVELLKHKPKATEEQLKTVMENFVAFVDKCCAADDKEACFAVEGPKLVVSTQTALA
Sequence of Fibroblast growth factor 2 (Homo sapiens) (P09038 whole entry, looked up): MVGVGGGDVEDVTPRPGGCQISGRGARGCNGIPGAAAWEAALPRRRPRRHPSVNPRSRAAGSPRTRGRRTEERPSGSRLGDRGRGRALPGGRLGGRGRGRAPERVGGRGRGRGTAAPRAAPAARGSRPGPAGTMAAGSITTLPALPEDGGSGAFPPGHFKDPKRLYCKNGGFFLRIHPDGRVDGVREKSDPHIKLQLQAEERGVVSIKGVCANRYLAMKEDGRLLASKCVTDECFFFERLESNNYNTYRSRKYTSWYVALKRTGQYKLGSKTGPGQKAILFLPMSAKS
Sequence of Follistatin (Homo sapiens) (P19883 whole entry, looked up): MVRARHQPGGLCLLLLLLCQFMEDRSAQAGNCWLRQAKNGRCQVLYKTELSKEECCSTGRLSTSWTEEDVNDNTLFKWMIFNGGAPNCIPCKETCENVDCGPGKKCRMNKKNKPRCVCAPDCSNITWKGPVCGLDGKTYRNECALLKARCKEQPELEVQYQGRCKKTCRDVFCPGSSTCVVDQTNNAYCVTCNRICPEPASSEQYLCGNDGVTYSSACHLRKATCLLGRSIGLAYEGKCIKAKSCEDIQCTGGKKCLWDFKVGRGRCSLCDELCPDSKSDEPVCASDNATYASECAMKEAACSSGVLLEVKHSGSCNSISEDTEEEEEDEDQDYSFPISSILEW
Sequence of Focal adhesion kinase 1 (Homo sapiens) (Q05397 whole entry, looked up): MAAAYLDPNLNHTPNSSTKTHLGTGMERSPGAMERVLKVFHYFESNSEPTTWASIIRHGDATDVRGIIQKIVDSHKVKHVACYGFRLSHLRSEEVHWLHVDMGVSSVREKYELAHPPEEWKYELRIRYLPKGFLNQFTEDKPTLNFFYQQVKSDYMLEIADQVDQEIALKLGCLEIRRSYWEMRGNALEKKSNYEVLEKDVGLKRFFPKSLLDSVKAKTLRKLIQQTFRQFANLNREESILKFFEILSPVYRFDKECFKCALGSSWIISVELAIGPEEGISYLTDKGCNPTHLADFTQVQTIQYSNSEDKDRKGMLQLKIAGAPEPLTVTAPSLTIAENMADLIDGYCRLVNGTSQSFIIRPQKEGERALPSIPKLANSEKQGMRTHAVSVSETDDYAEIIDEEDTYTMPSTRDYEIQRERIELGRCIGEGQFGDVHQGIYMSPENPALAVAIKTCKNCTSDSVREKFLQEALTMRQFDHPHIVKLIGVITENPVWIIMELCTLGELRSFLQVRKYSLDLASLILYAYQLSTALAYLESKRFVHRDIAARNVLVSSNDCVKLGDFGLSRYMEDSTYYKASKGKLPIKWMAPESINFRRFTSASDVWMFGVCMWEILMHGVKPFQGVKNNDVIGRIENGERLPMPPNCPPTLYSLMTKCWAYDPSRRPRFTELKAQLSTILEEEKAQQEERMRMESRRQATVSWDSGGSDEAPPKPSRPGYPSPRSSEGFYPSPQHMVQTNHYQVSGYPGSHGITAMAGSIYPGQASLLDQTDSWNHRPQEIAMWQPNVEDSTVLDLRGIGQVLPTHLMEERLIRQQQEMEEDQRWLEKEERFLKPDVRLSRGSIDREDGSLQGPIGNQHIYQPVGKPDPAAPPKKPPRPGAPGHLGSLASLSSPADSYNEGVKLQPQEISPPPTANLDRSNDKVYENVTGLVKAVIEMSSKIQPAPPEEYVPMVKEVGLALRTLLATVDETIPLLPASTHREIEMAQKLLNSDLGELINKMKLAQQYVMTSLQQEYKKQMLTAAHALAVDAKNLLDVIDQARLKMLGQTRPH
Sequence of Concanavalin-A (Canavalia ensiformis) (P02866 whole entry, looked up): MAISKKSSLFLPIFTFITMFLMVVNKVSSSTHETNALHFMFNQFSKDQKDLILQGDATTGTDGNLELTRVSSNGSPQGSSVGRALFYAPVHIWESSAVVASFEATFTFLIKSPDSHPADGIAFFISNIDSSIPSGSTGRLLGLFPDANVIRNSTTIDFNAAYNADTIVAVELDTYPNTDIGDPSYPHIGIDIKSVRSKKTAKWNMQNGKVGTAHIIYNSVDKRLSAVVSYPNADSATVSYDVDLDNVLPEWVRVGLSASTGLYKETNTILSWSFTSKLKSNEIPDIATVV

Compound | composite z-score (Albumin (Bos taurus)) | composite Z-score [1] | composite z-score [2] | composite z-score [3] | composite z-score [4] | composite z-score [5] | composite z-score [6] | composite z-score (Sam68 (KHDRBS1)) | composite z-score [7] | composite z-score [8] | composite z-score [9] | composite z-score [10] | composite z-score [11] | composite z-score [12] | composite z-score [13] | composite z-score [14] | z-score [15] | composite z-score (Lefty1) | composite z-score [16] | z-score [17]
[N-]=[N+]=Nc1ccccc1C[C@]1(C(N)=O)COC(c2ccc(OCCCO)cc2)=N1 | 0.66 | 0.745 (inactive) | 0.148 | 0.105 | 0.77 | 2.98 | 1.46 | 0.0271 | -0.324 | -0.401 | 0.809 | -0.835 | 0.214 | -0.445 | 0.91 | -0.261 | -0.566 | -0.954 | 0.99 | -8.73 (active)
O=C1OCC=C[C@H]2OC34C=CCN(Cn5nnc6ccccc65)C(=O)[C@H]3N(CCO)C(=O)[C@@H]4[C@@H]12 (stereo not given in full) | -1.46 | -0.358 (inactive) | -0.173 | -0.171 | 0.935 | 0.32 | -0.137 | 0.184 | -1.43 | -0.941 | 1.68 | -0.696 | -0.619 | -1.41 | -1.32 | -1.46 | -0.546 | -1.17 | -0.944 | 0.0848 (inactive)
CC(C)(C)OC(=O)CC[C@@]1(C(N)=O)N=C(c2ccc(OCCCO)cc2)O[C@@H]1c1ccccc1CN=[N+]=[N-] | 0.818 | -0.0657 (inactive) | 0.651 | 0.27 | 0.876 | 3.13 | 1.12 | 0.914 | 0.312 | 0.933 | 3.46 | 1.13 | 0.177 | 0.524 | 1.34 | 1.34 | -0.332 | -0.721 | 0.68 | -1.79 (inactive)
CC[C@@H]1C=C(C(=O)O)[C@H](c2cccc(Cl)c2)N1S(=O)(=O)c1ccc(C)cc1 | 0.951 | -0.147 (inactive) | -0.0581 | 0.0274 | 0.824 | 2.46 | 0.501 | 1.09 | -0.682 | 0.471 | 1.47 | 1.14 | 0.887 | -0.611 | -0.126 | -0.686 | 0.435 | -0.908 | 0.226 | 0.556 (inactive)
COCCCNC(=O)[C@]1(Cc2ccccc2CN=[N+]=[N-])N=C(c2ccc(OCCCO)cc2)O[C@@H]1c1ccccc1N=[N+]=[N-] | 0.835 | -0.217 (inactive) | 0.805 | 0.188 | 0.525 | 2.24 | 0.152 | 1.34 | -0.992 | 1.05 | 2.6 | 1.2 | 0.641 | 0.927 | 0.564 | 0.854 | 0.398 | -0.108 | 1.2 | -6.03 (inactive)
O=C1N(Cc2ccccc2)Cc2ccccc2C[C@@]12COC(c1ccc(OCCCO)cc1)=N2 | -0.0983 | 0.852 (inactive) | 0.133 | 0.12 | 0.461 | 2.08 | 0.4 | 1.22 | 0.303 | 0.864 | 2.26 | 1.16 | 0.622 | -0.143 | 1.39 | 0.22 | -0.503 | -0.197 | 0.196 | -1.26 (inactive)
O=C1C2C=CC(C(O)c3ccccn3)N(Nc3ccc([N+](=O)[O-])cc3)C2C(=O)N1c1ccccc1 (stereo not given) | 0.89 | 0.0129 (inactive) | 0.0162 | 0.0215 | 0.592 | 0.438 | 1.85 | 0.102 | -0.421 | 1.13 | 0.344 | 1.16 | 0.427 | 1.02 | 0.336 | 0.292 | -0.378 | -0.43 | 1.05 | 0.654 (inactive)
C=C(CC1([C@@H](NP(=O)(c2ccccc2)c2ccccc2)[C@H]2C[C@@H]2CCCC)CC1)c1cccc(OC)c1 | 0.615 | 0.107 (inactive) | 0.222 | 0.119 | 0.334 | 1.86 | -0.151 | -0.176 | -1.06 | 0.506 | 1.18 | 0.811 | 0.751 | 0.269 | 0.43 | -0.7 | 0.959 | -0.739 | 0.344 | 2.59 (inactive)
CC(C)C[C@H]1NC(=O)CNC(=O)[C@@]23C(=O)N[C@@H](Cc4ccccc4)C2[C@H](C)[C@@]2(C)O[C@H]2C3/C=C/C/C=C\CNC1=O (stereo not given in full) | 0.591 | -0.0443 (inactive) | -0.0984 | -0.133 | 0.392 | 0.677 | 0.248 | 0.258 | 0.599 | 0.0947 | 0.0845 | 0.0956 | -0.419 | -0.304 | 0.67 | 0.0369 | -0.0605 | 0.438 | 0.813 | 0.151 (inactive)
C=CCNC(=O)[C@H]1[C@@H]2C(=O)O[C@@H](c3ccccc3)[C@@H](c3ccccc3)N2[C@@H](c2ccc(O)cc2)[C@]12C(=O)N(C(=O)OCCOC)c1ccc(C#Cc3ccc(OC)cc3)cc12 | 0.451 | -0.0437 (inactive) | 0.0271 | -0.112 | 0.382 | 0.428 | 0.5 | 0.934 | -0.142 | 0.876 | 0.91 | 1.13 | 0.319 | 0.658 | 0.751 | 0.817 | -1.33 | 0.402 | 0.58 | 0.39 (inactive)
